Unmarked numbers belong to inactive results.
Assays:
[1] = tested on: Falciformispora senegalensis CBS197.79; assay: growth relative to untreated control; higher = less inhibition, active = 20 or less
Procedure, shortened: (§1)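 Hyphal fragments of M. mycetomatis MM55 or F. senegalensis CBS197.79 were suspended in colourless RPMI 1640 with L-glutamine and MOPS at 68–72% transmission at 660 nm. They were exposed in 96-well plates to compound at 100 or 25 µM for 7 days at 37 °C. Viability was read with MTS (2 h, 490 nm) or resazurin (600 nm). Growth is metabolic activity relative to the untreated growth control, both corrected with a medium-plus-dye blank.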

[2] = tested on: Madurella mycetomatis MM55; assay: as above
Procedure, shortened: as §1

SMILES | growth ([1]; 25 µM) | growth ([1]; 100 µM) | growth ([2]; 25 µM) | growth ([2]; 100 µM)
CCN(CC)Cc1ccccc1CNc1ccnc2ccsc12 | 103% | 28.1% | 75.4% | 5.38% (active)
C[C@]1(c2nc3c(C(N)=O)cccc3[nH]2)CCCN1 | 95.9% | 93.8% | 130% | 87.6%
CC(C)CN(C[C@@H](O)[C@H](Cc1ccccc1)NC(=O)O[C@H]1CO[C@H]2OCC[C@H]21)S(=O)(=O)c1ccc(N)cc1 | 97.7% | 101% | 130% | 90.5%
COc1cc2nccc(Oc3ccc(NC(=O)C4(C(=O)Nc5ccc(F)cc5)CC4)cc3)c2cc1OC | 83.6% | 98.4% | 99.9% | 79.9%

Source: the supplement of paper PMC11172423
